# Laboratory results: PubChem BioAssay
# Target: Follistatin (Homo sapiens) (UniProt P19883)
# Assay: FST protein binding to printed compounds – biochemical, small-molecule microarray, 635/667 nm fluorescence, primary screen (AID 1132)
# Details: 635 nm fluorescence, higher = more signal
# Chain of Follistatin (Homo sapiens) (P19883 whole entry, looked up): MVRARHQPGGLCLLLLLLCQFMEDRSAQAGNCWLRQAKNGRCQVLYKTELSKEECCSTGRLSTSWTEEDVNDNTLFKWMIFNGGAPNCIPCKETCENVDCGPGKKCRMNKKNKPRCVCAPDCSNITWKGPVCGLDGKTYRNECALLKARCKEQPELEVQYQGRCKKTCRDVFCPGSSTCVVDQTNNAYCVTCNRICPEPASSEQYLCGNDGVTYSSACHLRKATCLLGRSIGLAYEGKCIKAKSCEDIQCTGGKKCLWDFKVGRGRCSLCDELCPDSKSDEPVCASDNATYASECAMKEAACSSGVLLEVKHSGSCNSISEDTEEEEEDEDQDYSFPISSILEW
row,Compound,composite z-score
1,C=C(COC)/C(=C/C[C@H](OC(C)=O)c1ccc(CO)o1)c1cc(C(=O)OC)ccc1OC,0.435
2,O=C(NCCN1CCOCC1)C1N=C(c2ccc(OCCCO)cc2)N(c2ccccc2)O1 (stereo unspecified),1.52
3,COCCOC(=O)N1C(=O)[C@@]2(c3cc(C#CCCO)ccc31)[C@H](C(=O)N1CCCCCCC1)[C@H]1C(=O)O[C@H](c3ccccc3)[C@H](c3ccccc3)N1[C@@H]2c1ccc(OCCO)cc1,1.4
4,COc1cc(Br)cc(C(O)C2C=CC3C(=O)N(C)C(=O)C3N2N2CCCCC2)c1OC (stereo unspecified),-1.02
5,C=C(C)[C@@H]1CC=C(C(O)C2C=CC3C(=O)N(C)C(=O)C3N2Nc2ccccc2)CC1 (stereo partly specified),1.38
6,O=C(N1CCCCC1)[C@]1(Cc2ccccc2)N=C(c2ccc(OCCCO)cc2)O[C@@H]1c1ccccc1,0.301
7,CC(C)c1ccc(NN2C(C(O)c3ccc(B(O)O)cc3)C=CC3C(=O)N(c4ccccc4)C(=O)C32)cc1 (stereo unspecified),1.32
8,C=CCNC(=O)[C@@H]1[C@H]2C(=O)O[C@H](c3ccccc3)[C@H](c3ccccc3)N2[C@H](c2ccccc2OCCO)[C@@]12C(=O)N(C(=O)OCCOC)c1ccccc12,1.39
9,CC(C)C(O)C1C=CC2C(=O)N(c3ccccc3)C(=O)C2N1Nc1ccc([N+](=O)[O-])cc1 (stereo unspecified),-0.197
10,COC(=O)[C@@]1(Cc2ccc(OC)cc2)[C@@H]2C(=CC(=O)[C@H]2CC(=O)C(=O)N2CCCC2)CN1C(=O)c1ccccc1,-0.0125
11,COC(=O)[C@@]1(Cc2ccc(OC)cc2)[C@H]2c3cc(C(=O)N(C)C)n(Cc4ccc(S(C)(=O)=O)cc4)c3C[C@H]2CN1C(=O)c1ccccc1,1.11
12,COCCOC(=O)N1C(=O)[C@@]2(c3cc(C#CC4(O)CCCCCC4)ccc31)[C@H](c1ccc(OCCO)cc1)N1[C@H](c3ccccc3)[C@H](c3ccccc3)OC(=O)[C@H]1[C@@H]2C(=O)N1CCN(c2ncccn2)CC1,1.03
13,COc1ccc(C#Cc2ccc3c(c2)[C@]2(C(=O)N3)[C@H](C(=O)Nc3nc4ccccc4s3)[C@H]3C(=O)O[C@H](c4ccccc4)[C@H](c4ccccc4)N3[C@@H]2c2ccc(O)cc2)cc1,1.38
14,OCCCC1=CC(c2cccs2)N(Cc2cc3c(cc2Br)OCO3)CC1 (stereo unspecified),0.333
15,CCN(CC)c1ccc(N2CC=CC34O[C@@H]5C=CCCOC(=O)C5[C@H]3C(=O)N(CCCCCCO)[C@@H]4C2=O)cc1 (stereo partly specified),-0.372
16,CCCCCN1CC=CC23O[C@@H]4/C=C\CCC(C)OC(=O)C4[C@H]2C(=O)N(C(C)CO)[C@@H]3C1=O (stereo partly specified),0.274
17,CC(C)OC(=O)C=C1C[C@@H](c2ccccn2)O[C@@H](c2ccccn2)O1,1.34
18,C=CCOC(=O)[C@H]1[C@@H]2C(=O)O[C@@H](c3ccccc3)[C@@H](c3ccccc3)N2[C@@H](c2ccc(OCCOC(=O)[C@@H]3C[C@@H]4C(=O)N[C@@H](CCCCNC(C)=O)C(=O)N4[C@@H]3c3ccc(O)cc3)cc2)[C@]12C(=O)Nc1ccccc12,1.25
19,Cc1nc2cc(Br)ccc2c(=O)o1,0.657
20,C=CCOC(=O)[C@H]1[C@@H]2C(=O)O[C@@H](c3ccccc3)[C@@H](c3ccccc3)N2[C@@H](c2ccc(OCCOC(=O)[C@H]3C[C@H]4C(=O)N[C@@H](CCCCNC(C)=O)C(=O)N4[C@H]3c3ccc(O)cc3)cc2)[C@]12C(=O)Nc1ccc(I)cc12,1.35
21,C=C[C@@H](COC(=O)OC(C)(C)C)N(Cc1ccc(OC)cc1)S(=O)(=O)c1ccc(Br)cc1,0.844
22,COc1ccc([Si](C)(C)[C@H]2[C@H](CCO)O[C@@]3(C(=O)N(Cc4ccc(N(C=O)c5ccccc5)cc4)c4ccccc43)[C@@H]2C)cc1,0.191
23,COCCOC(=O)N1C(=O)[C@@]2(c3cc(C#Cc4ccc(OC)cc4)ccc31)[C@H](c1ccc(OCCO)cc1)N1[C@H](c3ccccc3)[C@H](c3ccccc3)OC(=O)[C@H]1[C@@H]2C(=O)N1CCN(c2ncccn2)CC1,1.21
24,COc1ccc(C#Cc2ccc3c(c2)[C@]2(C(=O)N3)[C@H](c3ccccc3OCCO)N3[C@H](c4ccccc4)[C@H](c4ccccc4)OC(=O)[C@H]3[C@@H]2C(=O)Nc2nc3ccccc3s2)cc1,1.25
25,CCCC[C@@H]1C[C@H]1[C@@H](NC(=O)C(C)(C)C)c1ccc(C(F)(F)F)cc1,-1.57
26,COC(=O)C(CC#Cc1ccc2c(c1)[C@]1(C(=O)N2)[C@H](c2ccc(OCCO)cc2)N2[C@H](c3ccccc3)[C@H](c3ccccc3)OC(=O)[C@H]2[C@@H]1C(=O)Nc1nc2ccccc2s1)C(=O)OC,0.989
